# Screening results from PubChem BioAssay.
# Only some compounds are listed: those with a hit (about 4.7% of all), similar ones and a draw of the others.
# PfHsp90 set2: inhibits growth of yeast expressing Plasmodium falciparum Hsp90; S. cerevisiae expressing PfHsp90, BacTiter-Glo ATP, 48 h; yeast lacking PDR1 and PDR3 efflux regulators; AID 504621; actives 0.32% (n = 310,000); inhibition, % at 9.4 µM;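 active = every replicate shows inhibition above about 80%, whatever the replicate mean, limit read from the data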;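 note: 0% = DMSO neutral controls and 100% = 20 µM radicicol positive controls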
# tim10-1 inh: tim10-1 yeast growth inhibition; S. cerevisiae tim10-1 ts strain growth, BacTiter-Glo, 24 h; inhibition, % at 20 µM; actives 2.2% (n = 330,000); AID 463190;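 active = inhibition of at least 40%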;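 note: mutant grown at 25 °C; 0% = DMSO wells with yeast and 100% = wells holding no yeast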
# ATG4B inhibitor: inhibitors of human ATG4B cysteine protease; Q9Y4P1; ATG4B cleavage of LC3-PLA2, NBD-HPC fluorescence, 1 h; inhibition, % at 8.33 µM; actives 0.51% (n = 340,000); AID 504462; in the data active = inhibition above about 40%
# Target sequence (Q9Y4P1 whole entry, looked up): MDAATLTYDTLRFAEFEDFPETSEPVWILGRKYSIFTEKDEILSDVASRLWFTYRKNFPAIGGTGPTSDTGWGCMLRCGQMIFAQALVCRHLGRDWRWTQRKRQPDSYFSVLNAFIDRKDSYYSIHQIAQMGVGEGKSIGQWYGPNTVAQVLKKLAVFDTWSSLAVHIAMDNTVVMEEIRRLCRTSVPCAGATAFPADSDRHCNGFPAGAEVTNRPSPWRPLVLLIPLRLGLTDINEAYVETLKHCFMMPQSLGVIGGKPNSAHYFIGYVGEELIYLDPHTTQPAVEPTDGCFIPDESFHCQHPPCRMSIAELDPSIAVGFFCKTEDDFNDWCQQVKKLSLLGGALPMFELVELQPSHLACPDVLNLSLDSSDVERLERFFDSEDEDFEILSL
# TIM10 inh: inhibits growth of TIM10 yeast strain. actives 1.4% (n = 330,000). inhibition, % at 10 µM. S. cerevisiae TIM10 strain growth, BacTiter-Glo luminescence, 24 h;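 active = inhibition of 40% or more at the single tested concentration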;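 note: wild-type TIM10 isogenic control strain grown at permissive 25 °C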
# SKKanGAS inh: blocks kanamycin growth of S. pyogenes SKKanGAS strain. AID 1662. inhibition, % at 7.5 µM. BacTiter-Glo, 6 h. actives 1.3% (n = 300,000);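 active = mean replicate score, as percent of positive control median, at least 50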;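 note: strain carries kanamycin resistance gene driven by streptokinase promoter and grows in 40 µg/ml kanamycin; loss of luminescence reflects streptokinase promoter inhibition or plain growth inhibition; 0% = median of DMSO wells and 100% = positive control at its reference dose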
# tim23-1 inh: growth inhibitors of tim23-1 mutant yeast; S. cerevisiae tim23-1 growth, BacTiter-Glo luminescence, 24 h; inhibition, % at 20 µM; actives 1.3% (n = 330,000);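 active = growth inhibition of the mutant yeast at or above 50%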;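 note: temperature-sensitive mutant grown at 25 °C; plate controls were DMSO-treated mutant yeast for no effect and medium wells lacking yeast for full effect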
# * = called active by the depositor; . = not tested or not shown.
SMILES,PfHsp90 set2,tim10-1 inh,ATG4B inhibitor,TIM10 inh,SKKanGAS inh,tim23-1 inh
Cc1[nH]c2ccc(OC(F)(F)F)cc2c1CCNCc1cccc([N+](=O)[O-])c1,-2.7,-25.5,7.3,31.5,-2.3,13.2
CCOC(=O)c1c(-n2c(C)cc(C=C3C(=O)NC(=S)NC3=O)c2C)sc2c1CCCC2,108.6*,30.0,6.0,28.6,15.6,43.6
CCCCCCC(=O)N/N=C/c1c(O)n(C(C)CC)c(=S)[nH]c1=O (centres undefined),0.2,-10.8,-1.6,-10.0,89.8*,8.8
COc1ccc(CCn2c(O)c(/C=N/N3CCCCC3)c(=O)[nH]c2=O)cc1OC,-167.9,13.0,-6.2,8.8,3.6,18.9
CCCCCCC(=O)N/N=C/c1c(O)n(CCc2ccccc2)c(=O)[nH]c1=O,9.8,4.7,2.7,-11.1,86.0*,-1.0
Cc1nc2ccccc2c(=O)n1-c1ccc(-c2ccccc2)cc1,15.5,21.6,17.5,13.5,16.4,19.3
CC[C@@H](O)C[C@H]1CCC[C@@]2(C[C@@H]3OC(=O)/C=C/[C@@](C)(O)[C@@H](O)[C@H](C)[C@@H](O)[C@H](OC4CCC(N(C)C)C(C)O4)[C@@H](O)[C@](C)(O)CCCCC/C=C/[C@@H]4CC(C)(C)O[C@@]4(O)C[C@H](O2)[C@H]3C)O1 (some centres undefined),-44.1,.,-6.7,.,.,.
Nc1ccc(N=Nc2ccccc2)cc1,17.3,17.7,4.8,3.9,7.6,12.3
O=C(N/N=C/c1c(O)n(Cc2ccccc2)c(=O)[nH]c1=O)c1ccccc1O,6.5,0.4,-9.1,6.5,83.7*,12.2
Clc1ccc(COC(Cn2ccnc2)c2ccc(Cl)cc2Cl)c(Cl)c1 (centres undefined),81.1*,-6.6,9.1,-66.4,108.3*,36.1
COC(=O)[C@@H]1C[C@]2(C(=O)O)c3ccccc3N(OOSc3ccccc3)[C@@H]2N1C(=O)OC,2.3,-5.6,-2.0,1.8,2.7,-6.4
CCc1ccccc1NC(=O)CSc1nnc([C@@H](N)Cc2c[nH]c3ccccc23)o1,-2.2,22.7,-11.5,29.1,1.5,26.2
O=C(Nc1ccc2c(c1)OCO2)c1cn(Cc2ccc(F)cc2)nn1,4.5,4.8,6.2,-4.4,15.1,-12.5
O=c1c2ccccc2nc(-c2ccc(-c3ccccc3)cc2)n1-c1ccncc1,107.0*,-17.3,14.5,-68.7,2.7,-66.4
CN(C)[C@@H]1C(=O)C(C(N)=O)=C(O)[C@@]2(O)C(=O)C3=C(O)c4c(O)cccc4[C@@](C)(O)[C@H]3[C@H](O)[C@@H]12,2.6,-3.3,13.2,1.0,-2.1,-8.1
COC12C(COC(N)=O)C3=C(C(=O)C(C)=C(N)C3=O)N1CC1C2N1C (centres undefined),-2.4,-5.5,-7.1,-6.0,110.8*,5.7
CN1CCC(OC(=O)Cc2ccccc2)CC1,19.8,-8.2,-12.7,6.1,2.6,4.9
CCn1c(C(=O)N2CCC(C(=O)N3CCC4(CC3)OCCO4)CC2)cc2sccc21,7.0,-6.9,4.4,3.5,.,0.3
COC(COC(N)=O)C1=C(N2CC2)C(=O)C(C)=C(N2CC2)C1=O (centres undefined),-2.2,.,2.0,.,.,.
O=C1NC(=S)N(c2ccccc2)C(=O)/C1=C/c1ccco1,0.3,11.9,58.6*,-3.0,-4.3,22.9
C[N+]1(C)[C@@H]2CC[C@H]1CC(OC(=O)C(c1ccccc1)c1ccccc1)C2 (some centres undefined),-11.7,0.4,-0.2,-2.4,-2.3,-5.2
Cc1cccc(N=C2c3cc([N+](=O)[O-])ccc3-c3c2cc([N+](=O)[O-])cc3[N+](=O)[O-])c1,107.3*,.,-0.1,.,.,.
CCCCCCC(=O)N/N=C/c1c(O)n(C2CC2)c(=S)[nH]c1=O,-6.6,1.8,-6.2,-6.3,-1.5,5.5
CC(=O)NNC(=O)CN1C(=O)CN=C(c2ccccc2)c2cc(Br)ccc21,8.7,2.1,-0.5,-3.1,-0.9,9.8
O=C1/C(=C/c2ccc3c(c2)OCO3)N2CCC1CC2,-13.0,21.0,7.4,22.9,-1.8,25.0
CC1=C(C(=O)O)N2C(=O)C(NC(=O)Cc3ccccc3)C2SC1 (centres undefined),29.8,-7.3,4.5,10.2,94.5*,10.1
O=C(N/N=C/c1c(O)n(Cc2ccc(F)cc2)c(=O)[nH]c1=O)c1ccccc1O,-4.6,9.1,11.0,-33.1,97.2*,1.1
